High-throughput results from PubChem.
Ba/F3 V617F tox = lowers viability of Ba/F3 cells expressing EpoR and JAK2V617F. ATP luminescence. inhibition, % at 5.6 µM. 220,000 tested, 1.1% active. AID 1446;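 active = inhibition above the campaign mean plus 3 SD over all tested compounds, cut at about 24% in these data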;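 also: cytokine-independent growth of Ba/F3 cells driven by EpoR plus mutant JAK2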
aSyn UTR inh = MLPCN primary screen, SNCA 5' untranslated region. alpha-synuclein 5'UTR reporter, inhibitor activity. inhibition, % (tested at 7.5 µM). 300,000 tested, 0.82% active; in the data active = inhibition above about 60%;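 also: H4 neuroglioblastoma cells stably carrying SNCA 5'UTR luciferase fusion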
BaF3 parental = reduces parental Ba/F3 cell viability, JAK2V617F counter-screen; 220,000 tested, 1.1% active; AID 1486; inhibition, % at 5.6 µM; CellTiter-Glo ATP luminescence;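 active = inhibition above a per-campaign cutoff, the mean inhibition of all tested compounds plus 3 SD, cut at about 27% in these data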
APP 5UTR inh = APP translation inhibition; SH-SY5Y APP 5'UTR-luciferase reporter, luminescence; inhibition, % at 2 µM; 190,000 tested, 0.82% active; AID 1285;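 active = inhibition above a set limit, derived from the sample mean plus 3 SD, cut at about 45% in these data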
KLF5 inhibitor = suppresses KLF5 promoter-driven expression; DLD-1 KLF5 promoter-luciferase reporter, luminescence; inhibition, % at 5 µM; 290,000 tested, 0.23% active;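 active = inhibition above a per-plate limit of that plate's mean compound inhibition plus 3 SD, cut at about 60% in these data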;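 also: higher means less KLF5 promoter-driven luciferase light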
IEC-6 tox = IEC-6 cytotoxicity, counter-screen for KLF5 inhibitors | luminescence viability | inhibition, % at 5 µM | 290,000 tested, 0.78% active; in the data active = inhibition above about 22%
Large screens that a line does not name were inactive. Most compounds without a hit are left out; they make up all but 2.2% or so of the library.

O=C(N/N=C/c1sc(N2CCOCC2)nc1-c1ccccc1)c1cccc(S(=O)(=O)N2CCOCC2)c1	aSyn UTR inh 87 (no result: APP 5UTR inh)
Cc1nn(-c2ccccc2)c(C)c1/C=N/NC(=O)c1cc(C(C)(C)C)[nH]n1	none
CC1=C/C(=N\OS(=O)(=O)c2ccccc2)C(C)=CC1=O	Ba/F3 V617F tox 97, BaF3 parental 100, APP 5UTR inh 95 (no result: aSyn UTR inh)
O=C(N/N=C/c1ccc(O)cc1)c1cccc(C(F)(F)F)c1	none
COC(=O)c1ccc(Cn2nnc3c(=O)[nH]c(C4CCN(S(=O)(=O)c5ccc(F)cc5)CC4)nc32)cc1	none (no result: Ba/F3 V617F tox, BaF3 parental, APP 5UTR inh)
CCOc1cc(CNCc2cccnc2)cc(Br)c1OCC(N)=O	none (no result: Ba/F3 V617F tox, BaF3 parental, APP 5UTR inh)
COc1cc(SC)ccc1C(=O)N1CCN(c2ccccc2OC)CC1	IEC-6 tox 31
Oc1c(Cl)cc(Cl)cc1/C=N/Nc1ncc(Br)cn1	APP 5UTR inh 81
O=C(NC1CCCC1)C1CCN(C(=O)c2ccc(-c3ccccc3)cc2)CC1	none
CC(=O)c1cccc(CN2CCC(n3nccc3NC(=O)c3ccc4c(c3)OCO4)CC2)c1	none (no result: Ba/F3 V617F tox, BaF3 parental, APP 5UTR inh)
Oc1ccc(-c2csc(-c3cccnc3)n2)cc1O	Ba/F3 V617F tox 41, BaF3 parental 37 (no result: APP 5UTR inh)
O=[N+]([O-])c1cccc(-c2ccc(/C=N/Nc3nc(N4CCCCC4)nc(N4CCCCC4)n3)o2)c1	aSyn UTR inh 73
CC[n+]1ccc(C)c2cc(S(=O)C(F)(F)F)ccc21 (stereo unspecified)	BaF3 parental 27
CNC(C)C#Cc1c(-c2cc(OC)c(OC)c(OC)c2)noc1C (stereo unspecified)	none (no result: Ba/F3 V617F tox, BaF3 parental, APP 5UTR inh)
COc1cc(/C=N/NC(N)=S)cc(Br)c1OCc1ccccc1F	Ba/F3 V617F tox 65.1, BaF3 parental 53.1
Nc1c(C(=O)Nc2nc3ccccc3s2)sc2nc(-c3cccs3)ccc12	aSyn UTR inh 105.7
COc1cc2c(c(OC)c1OC)-c1c(cc(OC)c(OC)c1OC)C[C@](C)(O)[C@@H](C)C2	none (no result: Ba/F3 V617F tox, BaF3 parental, APP 5UTR inh, KLF5 inhibitor, IEC-6 tox)
CC1=NN(C(=O)c2ccccc2F)C(O)(c2ccc(Cl)cc2)C1 (stereo unspecified)	none (no result: Ba/F3 V617F tox, BaF3 parental, APP 5UTR inh)
CCNC(=O)Nc1ccc(OC)cc1OC	APP 5UTR inh 50
CCOc1cc(/C=N/NC(N)=O)cc(Br)c1OCc1ccccc1	none (no result: Ba/F3 V617F tox, BaF3 parental, APP 5UTR inh, KLF5 inhibitor, IEC-6 tox)
Cc1ccc(NC(=O)CCC(=O)c2cccs2)nc1	none (no result: Ba/F3 V617F tox, BaF3 parental, APP 5UTR inh, KLF5 inhibitor, IEC-6 tox)
COc1ccc(CC(=O)Nc2ccccc2NC(=O)Cc2ccc(OC)cc2)cc1	none (no result: Ba/F3 V617F tox, BaF3 parental, APP 5UTR inh)
CCCCN(CC)S(=O)(=O)c1ccc(C(=O)Nc2nnc(-c3ccccc3Cl)o2)cc1	aSyn UTR inh 76
CC(=O)c1ccccc1N(C(=O)c1ccco1)C(C(=O)NC1CCCC1)c1ccc(C)cc1 (stereo unspecified)	none (no result: Ba/F3 V617F tox, BaF3 parental, APP 5UTR inh)
CC(NC(=O)COC(=O)/C=C/c1ccco1)c1ccccc1 (stereo unspecified)	none
CCCCCNC(=O)N[C@H](C(=O)O)C(C)C	BaF3 parental 90
O=C1C=CC(=O)N1c1ccc(OC(F)F)cc1	APP 5UTR inh 56.2 (no result: aSyn UTR inh)
O=C(/C=C/c1ccc([N+](=O)[O-])cc1)NC1CC2CCC1C2 (stereo unspecified)	none
COc1ccc(N2CCN(C(=O)c3ccc(NC(=O)C4=CSCCO4)cc3)CC2)cc1	none (no result: Ba/F3 V617F tox, BaF3 parental, APP 5UTR inh)
CCOC(=O)N1CCC(N2C(=O)c3ccccc3C2Nc2ccc(S(=O)(=O)N3CCOCC3)cc2)CC1 (stereo unspecified)	none
Cc1ccnc(N2C(=O)c3cccc4c([N+](=O)[O-])ccc(c34)C2=O)c1	BaF3 parental 36.3
CCOc1ccc(-c2cnc3n2CCC3)cc1	APP 5UTR inh 46
COc1ccccc1C(C)NC(=O)Cc1ccc(S(=O)(=O)N2CCOCC2)s1 (stereo unspecified)	none (no result: Ba/F3 V617F tox, BaF3 parental, APP 5UTR inh, KLF5 inhibitor, IEC-6 tox)
Cn1c(=O)oc2cc(S(=O)(=O)N3CCc4ccccc43)ccc21	none (no result: APP 5UTR inh)
COc1ccc2nc(SCC(=O)N3CC(=O)Nc4ccccc43)c(C#N)cc2c1	APP 5UTR inh 60
COc1ccc(NC(=O)NCc2ccco2)c(OC)c1	none
O=C(COc1ccc(Br)cc1)N1CCN(S(=O)(=O)/C=C/c2ccccc2)CC1	APP 5UTR inh 69
COc1cccc(OC)c1C(=O)NNS(=O)(=O)c1ccc2ccccc2c1	none (no result: Ba/F3 V617F tox, aSyn UTR inh, BaF3 parental, APP 5UTR inh)
CCn1c(SCC(=O)NC2=NCCS2)nnc1C(C)NC(=O)c1ccc(Cl)cc1 (stereo unspecified)	none (no result: Ba/F3 V617F tox, BaF3 parental, APP 5UTR inh)
CCCCn1c(N)c(N(CC(C)C)C(=O)CCNC(=O)c2ccc(Cl)cc2)c(=O)[nH]c1=O	none (no result: Ba/F3 V617F tox, BaF3 parental, APP 5UTR inh, KLF5 inhibitor, IEC-6 tox)
CC1=CC(C)(C)N2C(=O)C3(N=C(N)NC(Nc4ccccc4)=N3)c3cc(C)cc1c32 (stereo unspecified)	Ba/F3 V617F tox 44, BaF3 parental 42
COc1cc2c(cc1NC(=O)C(C)N1CCN(S(=O)(=O)c3ccccc3[N+](=O)[O-])CC1)oc1ccccc12 (stereo unspecified)	APP 5UTR inh 93.3
O=C(NC1CCS(=O)(=O)C1)c1cc(-c2ccccc2)nc2ccccc12 (stereo unspecified)	none
Oc1ccc(CN2CCN(c3ccccc3)CC2)c2cccnc12	aSyn UTR inh 80
Cn1cnc(NCc2ccccc2)c1[N+](=O)[O-]	none (no result: APP 5UTR inh)
N#Cc1c(N)n(C2CCCCC2)c2nc3ccccc3nc12	aSyn UTR inh 62
CC1(C)CC(=O)c2sc(NC(=O)CN3CCCCC3)nc2C1	APP 5UTR inh 54
Cc1ccnc(NC(=O)CCC(=O)c2cccs2)c1	aSyn UTR inh 84 (no result: Ba/F3 V617F tox, BaF3 parental, APP 5UTR inh, KLF5 inhibitor, IEC-6 tox)
CCCNc1nc2c(c(=O)n(C)c(=O)n2C)n1CCc1ccccc1	none
O=C(c1cc(COc2ccc3ncccc3c2)on1)N1CCCC1	none (no result: Ba/F3 V617F tox, BaF3 parental, APP 5UTR inh)
CC(=O)n1cc(/C=N/NC(=O)c2sc(C)nc2C)c2ccccc21	none
Cc1ccccc1Cn1ccc(=NCc2ccccc2)cc1	Ba/F3 V617F tox 100, BaF3 parental 79
COc1cnc(-c2ccccn2)nc1NC(C)C	aSyn UTR inh 98
CC1SCC(NC(=O)c2cccc(Cl)c2)CS1 (stereo unspecified)	none (no result: APP 5UTR inh)
CCN(CC)S(=O)(=O)c1ccc2c(c1)N(CC(=O)N1CCC(C(N)=O)CC1)C(=O)CO2	none (no result: Ba/F3 V617F tox, BaF3 parental, APP 5UTR inh)
Cc1oc(-c2ccccc2Cl)nc1CS(=O)(=O)CC(=O)NCCN1CCOCC1	none (no result: Ba/F3 V617F tox, BaF3 parental, APP 5UTR inh)
COc1cc2c(cc1NC(=O)COc1ccc3ccccc3c1)oc1ccccc12	APP 5UTR inh 45.6
Cc1cccc(NC(=O)/C=C/c2ccc([N+](=O)[O-])s2)c1	APP 5UTR inh 87.8
C=CCNC(=S)N(CC)c1cccc2ccccc12	Ba/F3 V617F tox 34, BaF3 parental 36
CCN(CC)c1ccc(/C=N/NC(=O)c2c(Cl)cnn2C)c(O)c1	aSyn UTR inh 90, APP 5UTR inh 60
C[n+]1ccc(/C=C/c2ccccc2O)c2ccccc21	Ba/F3 V617F tox 58, BaF3 parental 71
OCCCNC(=S)Nc1ccc2nc(-c3ccccn3)c(-c3ccccn3)nc2c1	Ba/F3 V617F tox 84.6, BaF3 parental 70.6
COc1cc(C2=NOC(C(=O)NCc3cccs3)C2)cc(OC)c1OC (stereo unspecified)	Ba/F3 V617F tox 82, BaF3 parental 77 (no result: APP 5UTR inh)
O=C(COc1ccc(-n2cnnn2)cc1)NC1CCCCC1	APP 5UTR inh 74
COC(=O)CN1C(=O)N/C(=C/c2cc(OC)c(OC)cc2C)C1=O	BaF3 parental 89.7
Nn1c(SCC(=O)NNC(=O)c2ccccc2)nnc1-c1ccccc1F	none (no result: Ba/F3 V617F tox, BaF3 parental, APP 5UTR inh, KLF5 inhibitor, IEC-6 tox)
